Screens as filed in PubChem.
eIF4H inh – inhibitors of RNA binding by human eIF4H. Q15056. eIF4H fluorescence polarization binding assay. inhibition, % at 35 µM. actives 0.94% (n = 290,000). AID 2012;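 also: calls also rest on retests at 20 µM and on dose response follow-up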
MEX-5 binding – C. elegans MEX-5 TCR-2 RNA binding activity. Q9XUB2. MEX-5/FITC-TCR2 RNA binding, fluorescence polarization; stronger effect = lower value. activity score (negative = inhibition of binding), % at 10 µM. actives 0.38% (n = 300,000);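 active = inhibition past about -25% in most replicates, and total fluorescence under double the plate's negative control median, limit read from the data; inconclusive = replicates evenly split on the limit, or fluorescence at least double controls; inactive = too little inhibition in most replicates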;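 also: 0% = DMSO and -100% = 5 µM competing unlabeled TCR2 RNA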
PABP FP inh – PABP-poly(A) binding inhibition; actives 1% (n = 290,000); PABP-poly(A) RNA binding, fluorescence polarization; calls only at 35 µM; P11940;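 also: calls also rest on retests at 20 µM and on dose response follow-up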
PABP1 MLLE inh – blocks PAM2 peptide binding to the PABP1 MLLE domain | P11940 | GST-MLLE / FITC-PAM2 fluorescence polarization | inhibition, % at 20 µM | actives 0.36% (n = 360,000) | AID 588489; in the data active = inhibition above about 35%, passing the limit was not always enough;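 also: plate controls were DMSO wells with GST-MLLE for no effect and wells lacking GST-MLLE protein for full effect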
EBV gp42 inh – inhibitors of Epstein-Barr virus glycoprotein 42 | inhibition, % (tested at 21.74 µM) | actives 0.42% (n = 220,000) | Q1HVG2 | Fluorescence polarization binding assay, mP read-out; in the data active = inhibition above about 50%
Target sequence (Q1HVG2 whole entry, looked up): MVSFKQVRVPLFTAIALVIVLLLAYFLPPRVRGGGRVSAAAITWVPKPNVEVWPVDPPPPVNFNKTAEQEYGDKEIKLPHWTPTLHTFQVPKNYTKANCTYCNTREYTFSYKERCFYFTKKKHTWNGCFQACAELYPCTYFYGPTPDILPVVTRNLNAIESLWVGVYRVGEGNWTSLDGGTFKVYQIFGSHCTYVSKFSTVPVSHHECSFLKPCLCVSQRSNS
* = called active by the depositor; i = inactive; ? = inconclusive; / = no result given; + = active, no number. Compounds with a hit are over-represented: about 1.8% of the library has one in this group of screens. Unless noted, no rule for the calls is given here.

SMILES	eIF4H inh	MEX-5 binding	PABP FP inh	PABP1 MLLE inh	EBV gp42 inh
CCN(CC)C(=O)C1=C(C)N(Cc2ccc(F)cc2)C(=O)C(CC(=O)NCC2CCCCC2)C1 (stereo not drawn)	/	/	/	3	/
Cc1cc(C)cc(NC(=O)COC(=O)c2cc(=O)[nH]c(=O)[nH]2)c1	-6	-2	i	9	5
Cc1cc(C)n2nc(C(=O)OCC(=O)c3ccccc3Cl)nc2n1	/	/	/	2	/
CCOc1ccc2nc(N3C(=O)/C(=C/c4ccc(Cl)cc4)NC3=S)sc2c1	27	-4	i	-22	64*
CC[N+]1(CC(O)COC2CC(C)CC(C)(C)C2)CCOCC1 (stereo not drawn)	-2	-2	+	-114	-34
Cc1ccc(NC(=O)CN2C(=O)S/C(=C/c3ccc(-c4cccc(C(=O)O)c4)o3)C2=O)cc1	57	/	+	-18	17
Cc1ccsc1C1C=C(c2cccc(Br)c2)Nc2ncnn21 (stereo not drawn)	99	-2	i	93	94*
CCCc1c(C)[nH]c2ccc(C(=O)O)cc2c1=S	56*	-5	+	17	-17
COc1ccc(NC(=O)C2(C)CCN2Cc2cccc(OC)c2F)cc1OC (stereo not drawn)	/	/	/	6	/
CC1(C(O)(C#CC[N+]2(C)CCCCC2)c2ccccc2)CCCC1 (stereo not drawn)	7	-1	+	-123	-16
CC1Sc2ccc(C(=O)N(CCc3ccccc3)Cc3ccccc3)cc2NC1=O (stereo not drawn)	/	/	/	-44	/
CCOC(=O)C1CCN(C(=O)C2CC(=O)N(c3ccc4c(c3)OCCO4)C2)CC1 (stereo not drawn)	19	1	+	-2	/
O=[N+]([O-])C(/C=C(\Cl)[N+](=O)[O-])=C1N(Cc2ccc(Cl)nc2)CCN1Cc1ccc(Cl)nc1	?	8	+	-82	-181
COc1cnc(-c2cccc(C(F)(F)F)c2)c(NC(=O)c2cc3ccccc3s2)n1	/	/	/	-7	/
COc1ccc(NC(=S)N(Cc2ccc(C(=O)O)cc2)Cc2ccc(OC)c(OC)c2)cc1	91*	2	+	-10	2
COCCNC(=O)C1(C)CCCN(Cc2cn(C)c3ccccc23)C1 (stereo not drawn)	/	/	/	-2	/
O=C1/C(=N\S(=O)(=O)c2cccs2)C([n+]2cccc(Cc3ccccc3)c2)=C([O-])c2ccccc21	?	?	?	84	142*
COc1ccc(CCNC(=O)COc2nsnc2N2CCOCC2)cc1OC	0	-4	i	-17	82*
COc1ccc(S(=O)(=O)N2CN(Cc3ccco3)c3nc4ccccc4nc32)cc1	?	0	?	3	21
CNC[C@H]1OCc2ccccc2-c2ccccc2C(=O)N([C@@H](C)CO)C[C@H]1C	/	/	/	-1	/
Cc1[nH]c(=S)c(C#N)c(-c2ccco2)c1C(=O)N(C)C	90	-2	+	16	-8
CC(C)c1ccc(CN2CCC2(C)C(=O)Nc2cnc3ccccc3c2)cc1 (stereo not drawn)	/	/	/	-3	/
O=[N+]([O-])c1ccc(C2=NN(c3ccccc3)C(c3ccco3)C2)cc1 (stereo not drawn)	104*	3	+	-95	-3
CCOC(=O)c1[nH]c2ccccc2c1NC(=S)Nc1cccc(C)c1C	-1	0	i	41*	-12
Cc1ccc2nc(-c3cccc(Br)c3)c(Cc3ccccn3)n2c1	/	/	/	17	/
SMILES	eIF4H inh	MEX-5 binding	PABP FP inh	PABP1 MLLE inh	EBV gp42 inh
CCCNC(=O)OC[C@H]1O[C@H](CCO/N=C/C[C@@H]2C=C[C@H](OC(C)=O)[C@@H](COC(C)=O)O2)C=C[C@@H]1Oc1ccc(OC)cc1	2	1	i	/	-11
Cc1sc2nc(COC(=O)c3ccc(O)cc3)[nH]c(=O)c2c1C	-17	3	i	-6	-10
O=C(N/N=C/c1ccc(O)c(O)c1)N/N=C/c1ccc(O)c(O)c1	56*	-39*	i	-8	/
COc1ccc([C@H]2C[C@H](O)[C@@H](n3cc(COC(=O)c4ccccc4)nn3)CN2CC2CCCCC2)cc1	/	/	/	-10	/
COC(=O)C1=C(C)NC(=O)/C1=C\c1cc(C)n(-c2cccc(C)c2)c1C	121	1	+	-6	5
CCN1C/C(=C/c2cccs2)c2nc3ccccc3c(C(=O)O)c2C1	62*	-27*	+	46	28
CN(C)CCCNCCCNC(=O)c1ccco1	33*	-3	+	6	-1
O=S(=O)(c1ccc(F)cc1)N1CN(Cc2ccco2)c2nc3ccccc3nc21	122*	1	+	-2	11
O=C(Nc1ccc(F)cc1)Nc1ccc([N+](=O)[O-])cn1	3.0*	0	+	8	-3
NS(=O)(=O)c1ccc(Nc2nc(-c3ccc(F)cc3)cs2)cc1	0	-1	i	3	10
Cc1cc(C(=O)CSc2nc(N)cc(N)n2)c(C)n1C1CC1	81*	-1	i	1	-22
Cc1nc2cc(NC(=O)N3CCN(c4ccccn4)CC3)ccc2o1	-6	1	i	-1	-1
O=C(/C=C/c1ccco1)NCc1ccc(F)cc1	3	2	i	3	8
O=C(/C=C/[C@H]1O[C@@H](n2ccc(=O)[nH]c2=O)[C@H](O)[C@@H]1O)N[C@@H](Cc1ccccc1)C(=O)O	/	/	/	-11	/
CCOC(=O)c1ccc(N2C(=O)[C@@H](c3ccccc3)[C@H]2c2ccccc2)cc1	/	/	/	1	/
CCNC(=O)C1(C)CCCN(C(=O)c2cc3ccccc3s2)C1 (stereo not drawn)	/	/	/	0	/
COc1cc(C=C(c2nc3ccccc3s2)c2nc3ccccc3s2)cc(OC)c1O	52*	-1	+	-31	-21
O=[N+]([O-])c1ccc(Sc2cccc3cccnc23)c2cccnc12	4	-14	i	-8	62*
CCOC(=O)c1c(C)oc2c1c(C=NCc1ccccn1)c(O)c1ccccc12	121*	/	+	5	3
Cc1ccccc1N=C1NC(=O)/C(=C/c2cccn2-c2cccc(C(=O)O)c2)S1	98*	-6	i	/	11
c1ccc(CC2CCN(C3=Nc4cccc5cccc3c45)CC2)cc1	92*	-12	i	-30	7
CCOC(=O)C1CCN(C(=O)COC(=O)c2cccc(NS(=O)(=O)c3ccccc3)c2)CC1	/	/	/	-13	/
Cc1cc(C)c2c(=O)[nH]c(=O)n(Cc3ccccc3)c2n1	103*	?	+	-74	-100
COc1ccc(OC)c(/C=N/NC(=O)CCc2c(C)n[nH]c2C)c1	-3	0	i	2	-3
Cc1cc(F)ccc1-c1cc(C(=O)NCc2cccs2)[nH]n1	/	/	/	-1	/
COc1ccc(Br)cc1C1Nc2cccc3cccc(c23)N1	102*	-2	+	20	/
CC(C)(C)NC(=O)CSc1nccn1Cc1ccccc1	68*	2	+	-65	-6
C=CCn1c(O)c(N=Nc2ccccc2C)c2ccccc21	-7	-6	i	/	68*
Nc1cc(Cl)ccc1Oc1ccc(Cl)cc1	4	2	i	7	-4
Cc1c(CN2CCCCC2)c(O)n(CCCO)c(=O)c1C#N	?	-46*	?	21	-4
